Molecules are shown by their SMILES. A number with no mark means an inactive call. Results filed as inconclusive are left out. Activity calls are given as the source filed them. Calls follow the shape of the dose curve; as a rule, active = well fitted curve in the direction sought with a large enough effect; inconclusive = small, poorly fitted or top-dose-only effect, or another doubt; inactive = no such curve, though single readings can be large; an effect the other way counts as inactive or inconclusive.

Assay [1] can be described thus: Confirmation and Secondary Assay for Modulators of Hemoglobin Beta Chain Splicing at IVS2 654 locus (AID 910).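 Also: per-well total GFP intensity by laser scanning cytometry after 2-day treatment.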 An outline of the steps:
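HeLa cells stably carrying EGFP interrupted by mutant beta-globin IVS2-654 intron (CMV-driven) were treated with compound for 2 days at 37C; corrected splicing was scored as total peak GFP intensity per well (488 nm excitation, 500-520 nm emission).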

The nature of assay [2]: Confirmation and Secondary Assay for Modulators of Hemoglobin Beta Chain Splicing at IVS2 705 locus (AID 930).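 Also: HeLa cells stably expressing the EGFP-705 splicing reporter; GFP fluorescence per well restored by corrected splicing of the IVS2-705 intron in EGFP.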 The essentials: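 First, HeLa EGFP-705 cells are seeded at 500/well in Optimem with 2% FCS and left overnight. Next, compound or DMSO is added for 2 days. Finally wells are laser-scanned and total peak GFP intensity scored.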
Assay [3] relates to 7G8. Kind of assay: qHTS profiling for inhibitors of Plasmodium falciparum proliferation (AID 504749). Also: nearly all actives have a fitted effect of over 60% in size. Also: potency is read from the fitted curve at half-maximal effect. The following applies: P. falciparum in erythrocytes, SYBR Green DNA, 72 h; series mostly up to 12.8 µM. An outline of the steps: (§1)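 Fluorescence of SYBR Green-bound parasite DNA, read at 485/535 nm, served as the growth measure. Infected erythrocytes were cultured with compound 72 h; artemisinin (0.29 uM) and DMSO wells defined the normalization range.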

Assay [4] deals with CP203. The description is as above. The following applies: P. falciparum in erythrocytes, SYBR Green DNA, 72 h; series mostly up to 12.8 µM. An outline of the steps: as §1
The subject of assay [5] is CP260. The assay is described as above. The following applies: P. falciparum in erythrocytes, SYBR Green DNA, 72 h; series mostly up to 12.8 µM. The essentials: as §1
Assay [6] deals with CP335. Described as above. The following applies: P. falciparum in erythrocytes, SYBR Green DNA, 72 h; series mostly up to 12.8 µM. The essentials:
as §1

The subject of assay [7] is DFO2036. Described as above. The following applies: P. falciparum in erythrocytes, SYBR Green DNA, 72 h; series mostly up to 12.8 µM. An outline of the steps:
as §1

Assay [8] deals with DIV17. The description is as above. The following applies: P. falciparum in erythrocytes, SYBR Green DNA, 72 h; series mostly up to 12.8 µM. An outline of the steps:
as §1

The subject of assay [9] is GB4. The assay is described as above. The following applies: P. falciparum in erythrocytes, SYBR Green DNA, 72 h; series mostly up to 12.8 µM. An outline of the steps:
as §1

Assay [10] has as its system ICS. Described as above. The following applies: P. falciparum in erythrocytes, SYBR Green DNA, 72 h; series mostly up to 12.8 µM. An outline of the steps:
as §1

In assay [11] the test system is W2. The description is as above. The following applies: P. falciparum in erythrocytes, SYBR Green DNA, 72 h; series mostly up to 12.8 µM. The essentials: as §1
Assay [12] has as its target Cytochrome P450 3A4 (Homo sapiens) (UniProt P08684). Description: qHTS Assay for Activators of Cytochrome P450 3A4 (AID 885). Also: nearly all actives have a fitted effect of over 65% in size. The essentials: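 Activators are scored by enhanced luminescence from CYP3A4 conversion of luciferin-PPXE (25uM, equal to KM) to luciferin, after 60 min at RT with an NADPH-regenerating system.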
For assay [13] the target is unchanged. Kind of assay: qHTS Assay for Inhibitors and Substrates of Cytochrome P450 3A4 (AID 884). Also: nearly all actives have a fitted effect of over 50% in size. An outline of the steps:
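Luminescent readout of luciferin produced by CYP3A4 (20 nM) dealkylation of Luciferin-PPXE, 25 uM (its KM). NADPH-driven reaction ran 60 min at RT after 10 min compound preincubation; data scaled to 57 uM ketoconazole as 100% inhibition.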

Assay [14] can be described thus: S16 Schwann cell viability assay (CellTiter-Glo assay) (AID 624031).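 Also: native untransfected S16 rat Schwann cells; nearly all actives have a fitted effect of over 70% in size.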 An outline of the steps:
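Counter-screen for cytotoxicity: parental S16 rat Schwann cells lacking the PMP22 reporters, treated 24 h with compound, viability from cellular ATP by CellTiter-Glo luminescence, normalized to DMSO (0%) and no-cell wells.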

A short description of assay [15]: S16 Schwann cell PMP22 intronic element firefly luciferase assay (AID 624032). Also: nearly all actives have a fitted effect of over 30% in size. The essentials: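 Rat S16 Schwann cells stably carrying a PMP22 intronic element-driven Fluc reporter were seeded overnight, then exposed to compounds for 24 h at 37 °C. Luminescence was normalized to PTC124 (positive control) and DMSO (0% activity).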
Assay [16] relates to CP215. Kind of assay: qHTS profiling for inhibitors of Plasmodium falciparum proliferation (AID 504749). Also: nearly all actives have a fitted effect of over 60% in size. Also: potency is read from the fitted curve at half-maximal effect. The following applies: P. falciparum in erythrocytes, SYBR Green DNA, 72 h; series mostly up to 12.8 µM. The essentials:
as §1

Cytochrome P450 3A4 (Homo sapiens), sequence (P08684 whole entry, looked up): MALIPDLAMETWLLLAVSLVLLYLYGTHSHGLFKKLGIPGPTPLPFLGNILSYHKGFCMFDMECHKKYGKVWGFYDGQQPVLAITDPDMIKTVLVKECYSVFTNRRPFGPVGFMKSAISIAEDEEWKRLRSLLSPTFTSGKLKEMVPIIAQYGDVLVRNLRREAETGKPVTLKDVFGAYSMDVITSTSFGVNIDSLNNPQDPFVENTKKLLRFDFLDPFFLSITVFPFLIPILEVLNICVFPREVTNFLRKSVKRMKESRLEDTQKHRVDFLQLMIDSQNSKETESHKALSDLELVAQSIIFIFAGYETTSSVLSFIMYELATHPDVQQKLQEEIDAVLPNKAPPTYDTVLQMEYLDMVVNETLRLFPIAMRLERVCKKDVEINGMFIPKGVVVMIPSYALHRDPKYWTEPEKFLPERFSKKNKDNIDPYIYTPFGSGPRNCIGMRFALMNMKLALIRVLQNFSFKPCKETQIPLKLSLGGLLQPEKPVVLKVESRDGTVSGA

Regarding `COc1ccc2cc1Oc1ccc(cc1)CC1c3c(cc4c(c3Oc3cc5c(cc3OC)CCN(C)C5C2)OCO4)CCN1C` (centres undefined), the Potency result in assay [1] and in [2] was “inactive” in each case. Besides, the Potency is 2.24 µM (active) in [3]; 12 µM (active) in assay [4]; 4.47 µM (active) in assay [5]; 6.01 µM (active) in assay [6]; 7.94 µM (active) in assay [7]; 7.57 µM (active) in assay [8]. Moreover, the Potency was 6.75 µM (active) in [9], 2.82 µM (active) in assay [10] and 1.9 µM (active) in assay [11].

`Cc1cc(O)c(C=O)c2c1C(=O)Oc1c(C)c(O)c3c(c1O2)C(O)OC3=O` (centres undefined): the Potency result in [12], in assay [1] and in assay [2] was “inactive” in each case.

For the compound `CC1CCC(C(C)C)C(=O)C1` (centres undefined), the Potency result in [13], in [1], in [2], in assay [15], in [3] and in assay [4] was “inactive” throughout. Further, the Potency entry in assay [16], in assay [5], in assay [6], in [7], in assay [8] and in assay [9] was “inactive” throughout. Further, the Potency entry in assay [10] and in [11] was “inactive” throughout. Moreover, in [14], the outcome was inactive.

`COC1CC(O[C@H]2/C(C)=C/CC3CC(C[C@]4(CCC(C)C(C5CCCCC5)O4)O3)OC(=O)[C@H]3C=C(C)/C(=N/O)C4OC/C(=C\C=C\[C@@H]2C)[C@@]43O)OC(C)C1O` (some centres undefined): the Potency result in assay [13], in assay [1], in assay [2], in [15], in assay [4] and in assay [16] was “inactive” throughout. For the same compound, in assay [14], the compound was classed as inactive. In addition, the Potency was 12.6 µM (active) in assay [3], 12.6 µM (active) in assay [10] and 13.5 µM (active) in assay [11].

With `CC(=O)OC1CCC2C3CCc4cc(O)ccc4C3CCC12C` (centres undefined), the Potency result in assay [1], in [2], in [4], in [16], in [5] and in [6] was “inactive” in each case. Further, the Potency result in assay [7], in assay [8] and in assay [9] was “inactive” in each case. The call in assay [14] was inactive.

For `CC(=O)N[C@H](CC(C)C)C(=O)O`, the Potency entry in [1], in [2], in [15], in [3], in assay [4] and in assay [16] was “inactive” each time. The Potency entry in assay [6], in [7], in assay [8], in [9], in assay [10] and in assay [11] was “inactive” in each case.

For the compound `C[C@]1(c2ccccc2)OC(C(=O)O)=CC1=O`, the call in [14] was inactive. The Potency result in assay [15], in assay [3], in assay [4], in [16], in [5] and in assay [6] was “inactive” in each case. The Potency result in assay [8], in assay [9], in assay [10] and in [11] was “inactive” throughout.

Consider `Cc1cc(O)c(C=O)c2c1C(=O)Oc1c(COC(=O)/C=C/C(=O)O)c(O)c(C(=O)O)c(C)c1O2`, for which the Potency entry in [12], in assay [1] and in [2] was “inactive” in each case.

Consider `CO[C@]12C(COC(N)=O)C3=C(C(=O)C(C)=C(N)C3=O)N1CC1NC12` (some centres undefined), for which the Potency entry in assay [1] and in [2] was “inactive” each time. Also, the Potency is 0.708 µM (active) in [3], 0.316 µM (active) in [7] and 0.355 µM (active) in assay [10].

For `CCOC(=O)C1=CC(OC(CC)CC)C(NC(C)=O)C(N)C1` (centres undefined), the Potency result in [12], in [1], in assay [2], in assay [4], in assay [16] and in assay [5] was “inactive” in each case. Besides, the Potency result in [6] and in assay [7] was “inactive” each time. For the same compound, the Potency in [11] is 6.75 µM (active).

Take `NC(C(=O)O)[C@@H]1CC(Cl)=NO1` (some centres undefined): the Potency result in [1] and in [2] was “inactive” each time. For the same compound, the Potency in assay [3] was 0.631 µM (active); in [4], 3.38 µM (active); in assay [16], 3.01 µM (active); in assay [5] it was 0.891 µM (active); in assay [6], 1.2 µM (active); in assay [7] it was 2 µM (active). Also, the Potency is 3.38 µM (active) in assay [8], 1.2 µM (active) in [9], 0.891 µM (active) in assay [10] and 0.849 µM (active) in assay [11].

As to `CC(=O)OCC(=O)[C@@]12OC3(CCCC3)OC1CC1C3CCC4=CC(=O)C=C[C@@]4(C)[C@]3(F)C(O)C[C@]12C` (some centres undefined), the Potency entry in assay [1], in assay [2] and in assay [15] was “inactive” in each case. The outcome in [14] was inactive. In addition, the results for the Potency in assay [3], in assay [10] and in assay [11] were 11.2 µM (active), 12.6 µM (active) and 10.7 µM (active), respectively.

In the case of `CC1(C)S[C@H]2C(NC(=O)[C@@H](N)c3ccc(O)cc3)C(=O)N2[C@@H]1C(=O)O` (some centres undefined), the Potency result in [13], in assay [1], in assay [2], in assay [3], in assay [4] and in assay [16] was “inactive” throughout. The Potency entry in assay [5], in [6], in assay [7], in assay [8], in [9] and in assay [10] was “inactive” throughout. In assay [11], the Potency result is “inactive”. In addition, in [14], the call was inactive.

Take `COC1C=CO[C@@]2(C)Oc3c(C)c(O)c4c(O)c(c5c(nc6cc(C)ccn65)c4c3C2=O)NC(=O)/C(C)=C\C=CC(C)C(O)[C@@H](C)C(O)C(C)[C@@H](OC(C)=O)C1C` (some centres undefined): the Potency entry in assay [12], in assay [1] and in assay [2] was “inactive” each time. In [14], the call was inactive. The Potency in assay [3] is 3.16 µM (active); in assay [16] it was 13.5 µM (active); in assay [5], 11.2 µM (active); in [6] it was 13.5 µM (active); in [8], 0.536 µM (active); in assay [9], 3.79 µM (active). In addition, the Potency in assay [10] is 5.01 µM (active); in assay [11], 1.9 µM (active).
